Laboratory results as given in the supplement of paper PMC10127200.
Where a name gives a salt, the structure may show the parent alone.

Tests used:
Assay in all cases: Euclidean distance of Cell Painting phenotypic profile (signed KS, 77 features) to DMSO centroid (dimensionless distance); 5 or 10 uM (library dependent); higher = stronger phenotypic change vs DMSO (phenoactivity)
Settings in all cases: 48 h
[1] = test system: 786-O
Outline: (§1)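 Stained cells were imaged confocally at 20X with 9 fields per well, after 48 h of exposure to library compounds at 10 or 5 uM (set by library; 0.1% DMSO final). The cells were five cancer lines and a healthy fibroblast line. From the images, Harmony extracted 77 features, each expressed as a signed Kolmogorov-Smirnov statistic relative to same-plate vehicle wells. Phenoactivity is measured as Euclidean distance to the median vehicle profile, using plate-position-corrected, correlation-weighted profiles averaged across replicates at the top dose.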

[2] = test system: A549
Outline: as §1

[3] = test system: DU145
Outline: as §1

[4] = test system: FB
Outline: as §1

[5] = test system: HEPG2
Outline: as §1

[6] = test system: OVCAR4
Outline: as §1

| Compound | Euclidean distance [1] | Euclidean distance [2] | Euclidean distance [3] | Euclidean distance [4] | Euclidean distance [5] | Euclidean distance [6] |
| --- | --- | --- | --- | --- | --- | --- |
| O=C(O)CCc1ccc(NCc2cccc(Oc3ccccc3)c2)cc1 | 1.31 | 1.43 | 1.69 | 1.47 | 1.25 | 1.53 |
| O=C1NC(=O)C(c2ccccc2[N+](=O)[O-])=C1Nc1ccc(O)c(Cl)c1 | 1.2 | 0.916 | 0.978 | 0.936 | 0.886 | 1.1 |
| O=C1CN2Cc3c(ccc(Cl)c3Cl)N=C2N1 [Anagrelide HCl] | 0.871 | 0.869 | 0.905 | 1.18 | 1.01 | 1.53 |
| COc1cc(NC(C)CCCN)c2ncccc2c1 (configuration not stated) [Primaquine Diphosphate] | 0.845 | 2.02 | 1.16 | 2.24 | 2.3 | 1.51 |
| CC(=O)O[C@]1(C(C)=O)CC[C@H]2[C@@H]3C=C(Cl)C4=CC(=O)[C@@H]5C[C@@H]5[C@]4(C)[C@H]3CC[C@@]21C [Cyproterone Acetate] | 1.3 | 0.841 | 0.95 | 0.862 | 1.95 | 0.974 |
| Cn1cc(/C=C2\C(=O)Nc3cccnc32)c2ccccc21 | 0.739 | 1.41 | 1.16 | 1.5 | 0.771 | 1.53 |
| CC(C)(C)C(=O)Oc1ccc(S(=O)(=O)Nc2ccccc2C(=O)NCC(=O)O)cc1 [Sivelestat (ONO-5046)] | 0.847 | 0.693 | 0.861 | 1.16 | 0.614 | 0.797 |
| C#CCN(C)CCCOc1ccc(Cl)cc1Cl [Clorgyline HCl] | 0.821 | 0.714 | 0.727 | 1.14 | 0.806 | 0.745 |
| CCCCCCNC(=O)n1cc(F)c(=O)[nH]c1=O [Carmofur] | 2.44 | 2.89 | 1.27 | 2.91 | 2.49 | 2.82 |
| CN[C@@H]1[C@H](O[C@H]2[C@H](O[C@H]3[C@H](O)[C@@H](O)[C@H](NC(=N)N)[C@@H](O)[C@@H]3NC(=N)N)O[C@@H](C)[C@]2(O)CO)O[C@@H](CO)[C@H](O)[C@H]1O [Dihydrostreptomycin sulfate] | 0.936 | 1.12 | 0.563 | 1.25 | 0.549 | 1.33 |
| COc1ccc2c(c1)C(=O)N(CCc1ccc(S(=O)(=O)NC(=O)NC3CCCCC3)cc1)C(=O)C2(C)C [Gliquidone] | 1.02 | 0.773 | 1.03 | 1.06 | 3.11 | 0.973 |
| Cc1cc2c(cc1CC(=O)c1sccc1S(=O)(=O)Nc1onc(C)c1Cl)OCO2 [Sitaxentan sodium] | 0.839 | 0.821 | 0.942 | 0.796 | 0.95 | 1.46 |
| CC(=O)NC[C@H]1CN(c2ccc(N3CCOCC3)c(F)c2)C(=O)O1 [Linezolid] | 1.83 | 1.27 | 1.73 | 0.611 | 0.92 | 1.35 |
| C=C[C@@H]1C[C@]1(NC(=O)[C@@H]1C[C@@H](Oc2ncc(OC)c3ccc(Cl)cc23)CN1C(=O)[C@@H](NC(=O)OC(C)(C)C)C(C)(C)C)C(=O)NS(=O)(=O)C1CC1 [Asunaprevir] | 1.27 | 1.49 | 0.966 | 0.784 | 0.47 | 1.08 |
| Nc1nc(Nc2ccc(S(N)(=O)=O)cc2)nn1C(=O)c1c(F)cccc1F | 1.27 | 1.64 | 1.5 | 0.817 | 1.7 | 1.05 |
| CN(C)CCOc1ccc(-c2nc(-c3ccncc3)c(-c3ccc4c(c3)CC/C4=N\O)[nH]2)cc1 | 1.49 | 1.63 | 2.08 | 2.65 | 4.66 | 2.22 |
| Cc1cc(C(=O)Nc2nc3cccc(Cl)c3n2[C@@H]2CCCCN(C(=O)/C=C/CN(C)C)C2)ccn1 [Nazartinib (EGF816. NVS-816)] | 1.87 | 1.93 | 1.67 | 3.18 | 2.99 | 1.9 |
| COc1cc(-c2ncn(/C=C\C(=O)OC(C)C)n2)cc(C(F)(F)F)c1 | 3.51 | 3.05 | 3.45 | 3.74 | 2.56 | 4.53 |
| CC(C)(C)NCC(O)COc1cccc2c1CCC(=O)N2 (configuration not stated) [Carteolol HCl] | 1.14 | 0.612 | 0.836 | 1.22 | 0.541 | 2.01 |
| NCC[C@H](O)C(=O)N[C@@H]1C[C@H](N)[C@@H](O[C@H]2O[C@H](CN)[C@@H](O)[C@H](O)[C@H]2O)[C@H](O)[C@H]1O[C@H]1O[C@H](CO)[C@@H](O)[C@H](N)[C@H]1O [Amikacin hydrate] | 1.52 | 1.1 | 0.584 | 1.08 | 1.29 | 1.07 |
| COc1cc2ncnc(Nc3ccc(Cl)cc3F)c2cc1OC | 1.46 | 1.74 | 1.56 | 1.26 | 1.51 | 1.01 |
| CN1C[C@@H]2C[C@H]1CN2c1cc2c(cc1F)c(=O)c(C(=O)O)cn2C1CC1 [Danofloxacin Mesylate] | 1.72 | 1.87 | 1.14 | 0.963 | 1.05 | 0.974 |
| CC(C)c1cc(-c2ccc(F)c3ccccc23)nc(N)n1 | 0.8 | 0.73 | 0.946 | 0.742 | 1 | 1.28 |
| CC(C)NCC(O)COc1ccc(COCCOC(C)C)cc1 (configuration not stated) [Bisoprolol fumarate] | 0.611 | 0.836 | 0.523 | 0.91 | 0.467 | 1.36 |
| O=C(O)C(O)C(O)C(=O)O (configuration not stated) [Tartaric acid] | 0.758 | 0.688 | 0.848 | 1.25 | 0.481 | 0.632 |
| CCOC(=O)/C=C(C)/C=C/C=C(C)/C=C/c1c(C)cc(OC)c(C)c1C [Etretinate] | 0.891 | 0.993 | 1.22 | 1.15 | 1.14 | 1.85 |
| CCC(Cc1c(I)cc(I)c(N)c1I)C(=O)O (configuration not stated) [Iopanoic acid] | 0.512 | 0.937 | 0.812 | 1.22 | 0.765 | 0.713 |
